Measured values: PubChem BioAssay (NCI)
Compounds without any hit were thinned out: in the full panel of roughly 79,000, 15% have a hit. A number with no mark means an inactive call. Calls of active or inactive are those of the source. Cut-off read from the data, not from the text of the source: active = growth inhibition above about 70%; inactive = the rest.

What was measured:
[1] = NCI Yeast Anticancer Drug Screen. Data for the rad50 strain (AID 155);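 note: 0% = growth of vehicle-only cultures of the same strain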; details: S. cerevisiae rad50 strain growth inhibition, active compounds read high
Summary of the method: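 Readout: growth inhibition relative to vehicle-treated cultures. Compound exposure was carried out in a genetically defined yeast strain deficient in DNA damage repair.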

[2] = NCI Yeast Anticancer Drug Screen. Data for the mec2-1 strain (AID 157); details: S. cerevisiae mec2-1 strain, active compounds read high
Summary of the method: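 Compounds were applied to mec2-1 yeast cells. Their growth was then compared with that of vehicle-treated cultures to give growth inhibition.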

[3] = NCI Yeast Anticancer Drug Screen. Data for the sgs1 mgt1 strain (AID 161);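 note: 0% = growth of cultures given vehicle only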; details: S. cerevisiae sgs1 mgt1 strain, active compounds read high
Summary of the method: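 Yeast cells carrying a defined DNA-repair defect were exposed to test compounds. Growth inhibition was measured relative to vehicle-treated controls.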

[4] = NCI Yeast Anticancer Drug Screen. Data for the cln2 rad14 strain (AID 165);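 note: 0% = growth equal to vehicle treated cultures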; details: S. cerevisiae cln2 rad14 strain, active compounds read high
Summary of the method: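 Strain: cln2 rad14 yeast, altered in cell cycle control and DNA damage repair. Read-out: growth inhibition vs vehicle.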

[5] = NCI Yeast Anticancer Drug Screen. Data for the mlh1 rad18 strain (AID 175); details: S. cerevisiae mlh1 rad18 strain growth inhibition, active compounds read high
Summary of the method: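 A repair-deficient yeast strain is exposed to test compound, and growth is scored relative to vehicle-treated controls.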

[6] = NCI Yeast Anticancer Drug Screen. Data for the bub3 strain (AID 167); details: S. cerevisiae bub3 mutant strain, active compounds read high
Summary of the method: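 Readout: yeast growth inhibition, expressed relative to vehicle-only wells. The test organism is a mutant strain from a panel with lesions in DNA repair or checkpoint genes.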

[7] = at 5.0 µM (retest, dose inferred, filed as 0.5)
[8] = at 50.0 µM (retest, dose inferred, filed as 5.0)

SMILES: Cc1c2ccccc2c(=O)n2c(-c3ccccn3)cccc12
- growth inhibition [1, 7]: -47%
- growth inhibition [1, 8]: -14%
- growth inhibition ([1]; at 50.0 µM): 46.8%
- growth inhibition [2, 7]: -20%
- growth inhibition [2, 8]: -16%
- growth inhibition ([2]; at 50.0 µM): -1.2%
- growth inhibition [3, 7]: 7%
- growth inhibition [3, 8]: -3%
- growth inhibition ([3]; at 50.0 µM): 77.8% (active)
- growth inhibition [4, 7]: 8%
- growth inhibition [4, 8]: 26%
- growth inhibition ([4]; at 50.0 µM): 33.1%
- growth inhibition [5, 7]: -43%
- growth inhibition [5, 8]: 31%
- growth inhibition ([5]; at 50.0 µM): -6.4%

SMILES: O=S(=O)(Nc1ccccn1)c1ccc(NCc2c3ccccc3nc3cc(Cl)ccc23)cc1
- growth inhibition [1, 7]: 0%
- growth inhibition [1, 8]: 65%
- growth inhibition ([1]; at 50.0 µM): 65.9%
- growth inhibition [2, 7]: 4%
- growth inhibition [2, 8]: 37%
- growth inhibition ([2]; at 50.0 µM): 55.2%
- growth inhibition [4, 7]: 6%
- growth inhibition [4, 8]: 36%
- growth inhibition ([4]; at 50.0 µM): 31.9%
- growth inhibition [6, 7]: 8%
- growth inhibition [6, 8]: 76% (active)
- growth inhibition ([6]; at 50.0 µM): 34.8%
- growth inhibition [5, 7]: 3%
- growth inhibition [5, 8]: 52%
- growth inhibition ([5]; at 50.0 µM): 71.8% (active)

SMILES: Cc1nc(C(N)=S)sc1C(=O)C/C(=N/N)C(=O)Nc1cccc(Cl)c1C
- growth inhibition [1, 7]: 8%
- growth inhibition [1, 8]: 24%
- growth inhibition ([1]; at 50.0 µM): 26.1%
- growth inhibition [2, 7]: -5%
- growth inhibition [2, 8]: 14%
- growth inhibition ([2]; at 50.0 µM): 29.6%
- growth inhibition [3, 7]: -7%
- growth inhibition [3, 8]: 23%
- growth inhibition ([3]; at 50.0 µM): -4.95%
- growth inhibition [6, 7]: 5%
- growth inhibition [6, 8]: 23%
- growth inhibition ([6]; at 50.0 µM): 6.25%
- growth inhibition [5, 7]: 11%
- growth inhibition [5, 8]: 7%
- growth inhibition ([5]; at 50.0 µM): 37.1%

SMILES: COC(=O)c1cccc2c3ccccc3c3ccccc3c12
- growth inhibition [1, 7]: 6%
- growth inhibition [1, 8]: 98% (active)
- growth inhibition ([1]; at 50.0 µM): 97.1% (active)
- growth inhibition [2, 7]: 15%
- growth inhibition [2, 8]: 98% (active)
- growth inhibition ([2]; at 50.0 µM): 99.5% (active)
- growth inhibition [4, 7]: 6%
- growth inhibition [4, 8]: 97% (active)
- growth inhibition ([4]; at 50.0 µM): 99.5% (active)
- growth inhibition [6, 7]: 12%
- growth inhibition [6, 8]: 97% (active)
- growth inhibition ([6]; at 50.0 µM): 97.8% (active)
- growth inhibition [5, 7]: 9%
- growth inhibition [5, 8]: 99% (active)
- growth inhibition ([5]; at 50.0 µM): 99.2% (active)

SMILES: CN=c1ss/c(=N\C(=S)N(C)C)n1-c1ccccc1
- growth inhibition [1, 7]: -10%
- growth inhibition [1, 8]: -10%
- growth inhibition ([1]; at 50.0 µM): -17.1%
- growth inhibition [2, 7]: -11%
- growth inhibition [2, 8]: 7%
- growth inhibition ([2]; at 50.0 µM): -7.45%
- growth inhibition [3, 7]: 13%
- growth inhibition [3, 8]: -20%
- growth inhibition ([3]; at 50.0 µM): -18.6%
- growth inhibition [6, 7]: 4%
- growth inhibition [6, 8]: 7%
- growth inhibition ([6]; at 50.0 µM): 42.5%
- growth inhibition [5, 7]: -20%
- growth inhibition [5, 8]: 3%
- growth inhibition ([5]; at 50.0 µM): -22.5%
